High-throughput results (PubChem)
Tau fluor cs: counter-screen for tau fibril formation inhibitors; tau K18 P301L Alexa594 fluorescence, heparin fibrillization; Potency, µM (doses to about 57.7 µM); 280,000 tested, 0.93% active; AID 1463; further: nearly all actives have a fitted effect of over 55% in size
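Human tau K18 P301L (15 uM unlabeled, 0.24 uM Alexa 594-labeled) in 100 mM sodium acetate pH 7 with 20 uM heparin, 6 hr at 37 C. ThT 30 uM added, 1 hr ambient; Alexa 594 FP and total fluorescence read at 555/632 nm.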
HTT cytoprotect: cytoprotection in Huntington HTT-Q103 PC12 cell model; PC12 HTT-Q103 induced, cytoprotection, ATP luminescence, 40 h; Potency, µM (series often up to 56.4 µM), usual class: activators; 230,000 tested, 0.14% active; AID 1471; further: nearly all actives have a fitted effect of over 45% in size
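Quantitative HTS on tebufenozide-induced (100 nM) PC12 cells expressing HTTQ103 exon 1–GFP; compounds tested as a concentration series; survival measured via cellular ATP.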
Tau fibril FP: inhibitors of human tau fibril formation; Potency, µM (doses to about 57.7 µM), hits mostly inhibitors; 280,000 tested, 0.39% active; P10636; K18 P301L tau heparin fibrillization, Alexa594 FP, 6 h; AID 1468; further: nearly all actives have a fitted effect of over 55% in size
Target sequence (P10636 561-689 P618L limits assumed): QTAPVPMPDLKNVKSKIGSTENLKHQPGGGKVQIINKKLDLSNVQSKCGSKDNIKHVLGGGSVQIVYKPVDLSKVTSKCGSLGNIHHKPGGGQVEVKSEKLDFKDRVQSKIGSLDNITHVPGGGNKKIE
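Recombinant K18 P301L […], labeled with Alexa 594 at 0.24 uM over 15 uM unlabeled; heparin inducer 20 uM final; 37 C, 6 hr; FP endpoint.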
HTT aggregate: inhibitors of mutant huntingtin aggregate formation in PC12 cells; PC12 HttQ103-GFP aggregates, Acumen cytometry, 40 h; Potency, µM (series often up to 46.1 µM), actives largely listed as inhibitors; 220,000 tested, 1.1% active; AID 1688; further: nearly all actives have a fitted effect of over 60% in size
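Steps: seed 1500 PC12 HTTQ103-GFP cells/well; add tebufenozide, 100 nM final; add compound titration; add ATPLite reagent; quantify GFP aggregates by laser scanning cytometry.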
Tau fibril ThT: blocks human tau fibril formation measured by thioflavin T; recombinant tau K18 P301L (four-repeat tau fragment), heparin-induced fibrillization, ThT fluorescence; AID 1460; P10636; 270,000 tested, 2.1% active; Potency, µM (doses to about 57.4 µM), hits mostly inhibitors; further: nearly all actives have a fitted effect of over 55% in size
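Heparin-induced fibrillization of the P301L-mutant K18 repeat-domain fragment of human tau was followed by ThT binding in quantitative high-throughput format.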
A number is an active result; ! = not active in a repeat; [ ] = dose if it differs, or a comment. This is a sample that favours compounds with a hit; in the whole collection about 3.7% have one here. The call rests on the fitted dose curve; in most records, active means well fitted curve in the direction sought with a large enough effect; inconclusive means small, poorly fitted or top-dose-only effect, or another doubt; inactive means no such curve, though single readings can be large; an effect the other way counts as inactive or inconclusive.

For O=S(=O)(c1ccc(-n2cnnn2)cc1)N1CCN(c2cccc(C(F)(F)F)c2)CC1 the results were Tau fluor cs inactive, Tau fibril FP inactive and Tau fibril ThT inactive.
CCOc1ccc(N/C=C/C(=O)c2ccc(C)cc2)c([N+](=O)[O-])c1 was read as Tau fluor cs inactive, HTT cytoprotect inactive, Tau fibril FP inactive, HTT aggregate inactive and Tau fibril ThT 1.1µM.
`COC(=O)CCCC1=CC2=CC(=O)C(C)(OC(=O)c3cccs3)C(=O)C2=CN1CCCOC(C)C` (stereo not given) gave Tau fluor cs inactive[11.6 µM], HTT cytoprotect inactive[10 µM], Tau fibril FP inactive[11.6 µM], HTT aggregate inactive[9.22 µM] and Tau fibril ThT inconclusive.
Screening Cc1ccc(C)n1-c1ccc(N(C)C)cc1 returned Tau fluor cs inconclusive, HTT cytoprotect inactive, Tau fibril FP inconclusive, HTT aggregate inactive and Tau fibril ThT 13µM.
Screening CC(=O)Nc1ccc(Nc2c([N+](=O)[O-])c(=O)n(-c3ccccc3)c3ccccc23)cc1 returned Tau fluor cs inactive, HTT cytoprotect inactive[10 µM], Tau fibril FP inactive, HTT aggregate inactive[9.22 µM] and Tau fibril ThT inactive.
Oc1ccc(Cl)cc1N=Cc1sc2ccccc2c1Cl was read as Tau fluor cs inactive, HTT cytoprotect 2.24µM, Tau fibril FP inactive, HTT aggregate inconclusive and Tau fibril ThT inactive.
`Cc1cc(Nc2cccc(C(F)(F)F)c2)nc2ccc(NC(=O)c3cccc(Cl)c3)cc12` gave Tau fluor cs 7.1µM[quencher], Tau fibril FP inconclusive and Tau fibril ThT inconclusive.
For CC(=O)Nc1sc(N/N=C/c2ccc(N(C)C)cc2)nc1-c1ccc(C)cc1 the results were Tau fluor cs 32µM[quencher], HTT cytoprotect inactive[10 µM], Tau fibril FP inactive, HTT aggregate inactive[9.22 µM] and Tau fibril ThT 16µM.
`O=c1cc2c(=O)oc3cc(O)c(O)oc3c2c(O)c1O` gave Tau fluor cs inactive, HTT cytoprotect inactive[10 µM], Tau fibril FP inconclusive, HTT aggregate inactive[9.22 µM] and Tau fibril ThT 4.5µM.
Screening CCOc1ccccc1CNC(=O)c1ccc(Cn2c(SCc3ccccc3)nc3cccnc32)cc1 returned Tau fluor cs inconclusive, Tau fibril FP inactive and Tau fibril ThT inactive.
For Oc1ccc(/C=N/Nc2ncc(Br)cn2)c(O)c1 the results were Tau fluor cs inconclusive, HTT cytoprotect inactive[10 µM], Tau fibril FP inactive, HTT aggregate 13µM and Tau fibril ThT inconclusive.
`O=C(Nc1ccc(C(F)(F)F)cn1)Nc1cccs1` gave Tau fluor cs inactive, HTT cytoprotect inactive[10 µM], Tau fibril FP inactive, HTT aggregate inactive[9.22 µM] and Tau fibril ThT inactive.
For Cc1cc(Nc2cccc(C(F)(F)F)c2)nc2ccc(NC(=O)c3cccnc3)cc12 the results were Tau fluor cs 8.9µM[quencher], Tau fibril FP inconclusive and Tau fibril ThT inactive.
O=C1Nc2ccc(I)cc2/C1=C/c1cc(Br)c(O)c(Br)c1 was read as Tau fluor cs 14µM![quencher], HTT cytoprotect inactive, Tau fibril FP inconclusive and Tau fibril ThT 4µM.
Screening O=C1N/C(=N\N=C\c2cccnc2)SC1Cc1ccc(SC(F)F)cc1 (stereo not given) returned Tau fluor cs inactive, HTT cytoprotect inactive[10 µM], Tau fibril FP inactive, HTT aggregate 5.6µM and Tau fibril ThT inactive.
Screening COc1ccc(C(=O)C(CN2CCOCC2)c2ccccc2)cc1F (stereo not given) returned Tau fluor cs inactive, HTT cytoprotect 3.2µM, Tau fibril FP inactive and Tau fibril ThT inconclusive.
Screening O=C(Nc1ccc(F)c(F)c1)c1cc(S(=O)(=O)NCc2ccc3c(c2)OCO3)ccc1F returned Tau fluor cs inactive, Tau fibril FP inconclusive and Tau fibril ThT inactive.
For COc1c(O)cc2c(=O)oc3c(OC)c(O)cc4c(=O)oc1c2c34 the results were Tau fluor cs inactive, HTT cytoprotect inactive, Tau fibril FP inactive and Tau fibril ThT inconclusive.
For Oc1ccccc1Cn1c(-c2ccccc2O)nc2ccccc21 the results were Tau fluor cs inconclusive, HTT cytoprotect inactive, Tau fibril FP inconclusive, HTT aggregate 25µM and Tau fibril ThT inactive.
Screening CC(=O)OCC1OC(C#Cc2ccc(F)cc2F)C=CC1OC(C)=O (stereo not given) returned Tau fluor cs inactive[11.6 µM], HTT cytoprotect inactive[10 µM], Tau fibril FP inconclusive and Tau fibril ThT inconclusive.
`COc1ccccc1[C@H]1C(c2ccccc2)=NN(c2ccccc2)[C@@H]1CO` gave Tau fluor cs 32µM[quencher], HTT cytoprotect inactive, Tau fibril FP inactive and Tau fibril ThT inconclusive.
O=C(Nc1cc(Cl)cc(Cl)c1)c1ccc(F)c(S(=O)(=O)N2CCN(c3ccccc3F)CC2)c1 was read as Tau fluor cs inactive, Tau fibril FP 20µM and Tau fibril ThT inactive.
CCNC(=O)CC1C(=O)N(c2ccc(C)cc2)C(=O)N1Cc1ccc(C)cc1 (stereo not given) was read as Tau fluor cs inactive, Tau fibril FP inactive and Tau fibril ThT inactive.
`COc1ccccc1NS(=O)(=O)c1cc(NC(=O)c2ccc(Cl)nc2)ccc1Cl` gave Tau fluor cs 22µM[quencher], HTT cytoprotect inactive[10 µM], Tau fibril FP 25µM, HTT aggregate 25µM and Tau fibril ThT inactive.
S=C(Nc1ccc(Cl)cc1)c1nc2ccccc2s1 was read as Tau fluor cs inactive, HTT cytoprotect inactive, Tau fibril FP inactive, HTT aggregate inactive and Tau fibril ThT inconclusive.
`COc1ccccc1CNc1ncnc2ccc(-c3ccccc3OC)cc12` gave HTT cytoprotect inactive.
For CC1CCc2c(sc(NC(=O)c3cc(-c4cccc(Cl)c4)on3)c2C(N)=O)C1 (stereo not given) the results were Tau fluor cs inactive, Tau fibril FP inactive and Tau fibril ThT inconclusive.
For C/C(CCC(=O)OC[C@@H]1O[C@H](C#Cc2ccccc2)C=C[C@@H]1Oc1ccc(C)cc1)=N/O[C@@H](C)c1cn([C@H]2COC[C@H]2O)nn1 the results were Tau fluor cs inactive[11.6 µM], HTT cytoprotect inactive[10 µM], Tau fibril FP inactive[11.6 µM] and Tau fibril ThT inactive[11.5 µM].
`Cc1cc(O)c(C=O)c(O)c1C(=O)O` gave Tau fluor cs inactive, Tau fibril FP inactive and Tau fibril ThT inconclusive.
Screening Cc1ccc(-c2cnc3n2CCCCC3)cc1 returned Tau fluor cs inactive, HTT cytoprotect inactive[10 µM], Tau fibril FP inactive, HTT aggregate inactive and Tau fibril ThT inactive.
Cc1cc(C)c(C(=O)CSC2=NC(N)=C(C#N)C3(CCCCC3)C2C(N)=O)cc1C (stereo not given) was read as Tau fluor cs inconclusive, HTT cytoprotect inconclusive, Tau fibril FP inconclusive, HTT aggregate inactive[9.22 µM] and Tau fibril ThT 28µM.
Screening COc1ccccc1Nc1c2c(nc3ccc(NC(=O)c4cccc(F)c4)cc13)CCCC2 returned Tau fluor cs inconclusive, Tau fibril FP inactive and Tau fibril ThT inconclusive.
`COc1cc(N=C(N)N=C(N)N)c2ncccc2c1` gave HTT cytoprotect inactive[10 µM].
COc1ccc(NC2=C(c3ccccc3)C(=O)c3ccccc32)cc1Cl was read as Tau fluor cs inconclusive, Tau fibril FP inactive and Tau fibril ThT inactive.
`O=[N+]([O-])c1nn(-c2ccc3c(c2)OCCO3)n(O)c1=Nc1ccc(Cl)cc1` gave Tau fluor cs inconclusive, HTT cytoprotect inactive, Tau fibril FP inconclusive, HTT aggregate inconclusive and Tau fibril ThT 14.1µM.
`CCC1CCCCN1C(=O)CSc1n[nH]c(-c2ccccc2Cl)n1` (stereo not given) gave Tau fluor cs inactive, Tau fibril FP inactive and Tau fibril ThT inactive.
